Consider 24 compounds from PubChem BioAssay AID652039 (The Scripps Research Institute Molecular Screening Center, 2013).

Each structure is given as a SMILES string. In all, about 370,000 compounds went through this assay and about 3,300 (0.89%) were called active. The sample holds actives, similar compounds and a random draw of the others, so the mix is not that of the screen. A number with no mark means an inactive call.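 The calls were made as follows: active = activation above the mean of all tested compounds plus 3 SD, computed per campaign excluding outliers beyond control limits (cut at about 13% in these data); inactive = the rest.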

Kallikrein-7 (Homo sapiens), sequence (P49862 whole entry, looked up): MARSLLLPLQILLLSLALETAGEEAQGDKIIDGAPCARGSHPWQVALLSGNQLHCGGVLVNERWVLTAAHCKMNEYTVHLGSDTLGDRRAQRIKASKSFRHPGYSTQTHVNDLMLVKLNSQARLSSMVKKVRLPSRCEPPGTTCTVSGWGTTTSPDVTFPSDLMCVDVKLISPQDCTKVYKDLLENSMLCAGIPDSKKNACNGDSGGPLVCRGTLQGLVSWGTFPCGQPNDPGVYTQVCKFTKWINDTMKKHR

This assay concerns the target Kallikrein-7 (Homo sapiens) (UniProt P49862). In words: activation of human kallikrein-7 proenzyme – biochemical, fluorescence intensity, primary screen (AID 652039). As to conditions: purified proKLK7, EDANS-DABCYL substrate fluorescence; at 7 µM; stronger effect = higher value; 100% is mature enzyme control, 0% vehicle.
For `Cc1ccccc1CN1CCCCC(NC(=O)c2cccc(C#N)c2)C1=O` (centres undefined), the activation was -1.15%.
On to `CCOC(=O)c1cc(-c2ccc(Cl)s2)nc2c1c(C)nn2C`, for which the activation was -3.83%.
With `COc1cc(Cn2c3ccc(NC(=O)CC(C)c4ccccc4)cc3c(=O)n2C)ccc1F` (centres undefined) the figure was 2.56%.
The same measure for `CC(C)(C)Nc1c(-c2cccs2)nc2ccccn12`: 27% (active).
Turning to `CCN(C(=O)[C@@H](C1CC1)[C@@H](O)c1ccc2ccccc2c1)c1ccccc1`, the activation is 0.13%.
The same measure for `O=C(NN1CCOCC1)c1cccc(F)c1`: 0.32%.
In the case of `CC(C)CSc1nnc(-c2cccnc2)n1Cc1ccccc1`, the activation is -0.36%.
On to `CC(=O)c1cc(-c2ccc3ccccc3c2)c(=O)n2c1CCC2`, for which the activation was 0.82%.
For `CC1C(=O)C(C)C(c2ccc(O)cc2)NC1c1ccc(O)cc1` (centres undefined), the activation is 0.15%.
With `CN(C)S(=O)(=O)c1cccc(C(=O)N/N=C\c2ccco2)c1` the figure was -0.04%.
For the compound `COC(=O)c1cccc(Cn2ccc3ccc(-c4ccc5ccn(C(=O)C6CCCCC6)c5c4)cc32)c1`, the activation was -4.23%.
As for `CC(=O)Nc1ccc(NC(=O)c2ccc3c(c2)C(=O)N(c2ccccc2C)C3=O)cc1`, the activation is -0.23%.
In the case of `O=C(CN1CCC(NC(=O)NCc2ccccc2)CC1)Nc1ccc2c(c1)OCCO2`, the activation was 0.32%.
In the case of `CCCCCCN1CCS(=O)(=O)N(Cc2ccc(C(F)(F)F)cc2)C(C(=O)OC)C1` (centres undefined), the activation is 0.5%.
Take `COc1ccc(Cn2cc(COC(=O)N(C)Cc3ccccc3)nn2)cc1`: the activation was 0.16%.
As to `COC(=O)c1c(C)c(C)nc(N)c1C#N`, the activation was 33.8% (active).
With `COCc1c(N)c(C)nc(Cl)c1C#N`, the activation is -1.78%.
For the compound `COCCN(CCOC)c1nc(N)c2c(N)nc3c(c2c1C#N)CC(=O)N3Cc1ccc(Cl)cc1`, the activation is 50.3% (active).
Consider `O=S1(=O)c2ccc(Br)cc2OC[C@H](Cc2ccccc2)N1Cc1cn(Cc2ccccc2)nn1`, for which the activation is -0.03%.
The same measure for `COCCCNC(=O)/C(C#N)=C/c1c(N2CCCCCC2)nc2ccccn2c1=O`: 8.31%.
The same measure for `COc1ccccc1CNC(=O)COC(=O)CNS(=O)(=O)c1ccc(NC(C)=O)cc1`: -0.12%.
For `COc1cccc(C(=O)OCc2cc(=O)oc3c(C)c(C)ccc23)c1OC`, the activation is 0.12%.
Take `N#Cc1nc(Cc2cccc3ccccc23)oc1NCc1ccc2c(c1)OCO2`: the activation was 0.74%.
Consider `O=C(O)c1ccc2c3c(cccc13)C(=O)N(OS(=O)(=O)c1ccccc1)C2=O`, for which the activation was 105% (active).
